High-throughput results (PubChem BioAssay)
VACV mCherry inh = qHTS for Stage-Specific Inhibitors of Vaccinia Orthopoxvirus: mCherry Reporter Primary qHTS; Potency, µM (series often up to 36.5 µM), actives largely listed as inhibitors; Vaccinia virus mCherry reporter infection, fluorescence; actives 0.63% (n = 310,000); AID 720579, 2013; calls by dose curve; tested in A549 cells; note: nearly all actives have a fitted effect of over 35% in size
SARS PLP yeast = qHTS of Yeast-based Assay for SARS-CoV PLP | S. cerevisiae expressing SARS-CoV PLpro, growth rescue | Potency, µM (top dose mostly 32.9 µM), actives largely listed as activators | actives 0.19% (n = 330,000); calls by dose curve; note: nearly all actives have a fitted effect of over 55% in size
AMA1-RON2 inh = qHTS for Inhibitors of AMA1-RON; Towards Development of Antimalarial Drug Lead: Primary Screen; actives 0.2% (n = 360,000); Plasmodium falciparum AMA1 (3D7) - RON2 peptide interaction; AID 720542, 2013; AlphaScreen AMA1-biotinylated RON2 peptide binding; Potency, µM (highest dose often 58.2 µM), hits mostly inhibitors; note: nearly all actives have a fitted effect of over 45% in size
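AMA1 (3D7) with his tag at 25 nM final met compounds first, then biotinylated RON2 peptide at 25 nM; detection used donor plus acceptor beads, 10 µg/mL apiece, read by AlphaScreen after 30 min at room temperature.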
VACV Venus inh = qHTS for Stage-Specific Inhibitors of Vaccinia Orthopoxvirus: Venus Reporter Primary qHTS | Vaccinia virus Venus reporter expression, fluorescence | Potency, µM (top dose mostly 36.5 µM), actives largely listed as inhibitors | actives 0.46% (n = 330,000) | AID 720580, 2013; calls by dose curve; tested in A549 cells; note: nearly all actives have a fitted effect of over 30% in size
AmpC inh detg = qHTS Inhibitors of AmpC Beta-Lactamase (assay with detergent); Potency, µM (doses to about 114 µM), usual class: inhibitors; AmpC hydrolysis of nitrocefin, absorbance 480 nm, 0.01% Triton; actives 0.041% (n = 370,000); note: nearly all actives have a fitted effect of over 25% in size
Target sequence (P00811 whole entry, looked up): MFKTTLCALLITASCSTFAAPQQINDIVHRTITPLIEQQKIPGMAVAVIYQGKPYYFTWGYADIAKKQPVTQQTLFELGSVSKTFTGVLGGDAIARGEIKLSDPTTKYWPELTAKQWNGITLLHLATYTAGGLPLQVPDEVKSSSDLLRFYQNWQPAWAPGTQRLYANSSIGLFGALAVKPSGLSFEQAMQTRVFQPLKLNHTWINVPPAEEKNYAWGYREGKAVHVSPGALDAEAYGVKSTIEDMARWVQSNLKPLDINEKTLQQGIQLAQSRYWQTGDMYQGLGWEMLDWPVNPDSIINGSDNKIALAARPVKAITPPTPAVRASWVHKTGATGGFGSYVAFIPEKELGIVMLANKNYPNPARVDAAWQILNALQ
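AmpC (5.3 nM in the dispensed reagent) in 20 mM phosphate pH 7.0 with 0.01% (detergent screen) or 0.0001% Triton X-100 was preincubated with compounds for 15 min at room temperature. Nitrocefin was then added from an 800 uM solution, and hydrolysis was followed at 480 nm.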
AmpC inh no detg = qHTS Inhibitors of AmpC Beta-Lactamase (assay without detergent); AmpC nitrocefin hydrolysis, absorbance 480 nm, 0.0001% Triton; Potency, µM (highest dose often 57.1 µM), hits mostly inhibitors; actives 0.52% (n = 330,000); note: nearly all actives have a fitted effect of over 20% in size
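AmpC (5.3 nM in the dispensed reagent) in 20 mM phosphate pH 7.0 with 0.01% (detergent screen) or 0.0001% Triton X-100 was preincubated with compounds for 15 min at room temperature. Nitrocefin was then added from an 800 uM solution, and hydrolysis was followed at 480 nm.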
Hits are given with their value; n = inactive; u = inconclusive; x = no result given; [ ] = another dose, or the depositor's remark. An excerpt weighted towards active compounds, which were near 1.3% of everything screened. Unless noted, calls come from the whole dose curve; as a rule, active = well fitted curve in the direction sought with a large enough effect; inconclusive = small, poorly fitted or top-dose-only effect, or another doubt; inactive = no such curve, though single readings can be large; an effect the other way counts as inactive or inconclusive.

SMILES	VACV mCherry inh	SARS PLP yeast	AMA1-RON2 inh	VACV Venus inh	AmpC inh detg	AmpC inh no detg
Cc1nc2sccn2c1CN1Cc2ccccc2OC(c2ccccc2F)C1 (stereo not given)	n	x	x	n	x	x
Cc1ccc2c(c1)Oc1ccc(NC(=O)CCCl)cc1C(=O)N2	u	n	n	u	u	20µM
COc1cc2c(NC3CCN(C)CC3)nc(N3CCCN(C)CC3)nc2cc1OCCCCCN	n	x	x	u	x	x
COc1ccccc1-n1cc(CN2CCC3(CCC(CNC(=O)c4ccccc4)O3)CC2)cn1 (stereo not given)	n	x	x	n	x	x
COc1cc(C(C)=O)ccc1OCCCOc1cccc2cccnc12	n	n	n	n	n	n
Cc1cccc(Nc2nc(N)c([N+](=O)[O-])c(N3CC(C)CC(C)C3)n2)c1 (stereo not given)	20µM	n	n	u	n	n
COc1cc2c(NC3CCN(C)CC3)nc(N3CCCN(C)CC3)nc2cc1OCCCCCC(N)=O	n	x	x	n	x	x
O=C(NC1CCCC1)C(=O)N(Cc1cccnc1)C(C(=O)NC1CCCC1)c1ccco1 (stereo not given)	x	n	n	x	n	n
CN(C)CC(C)(O)c1ccc2c(c1)CN(Cc1cccn1-c1cccnc1)CCO2 (stereo not given)	n	x	x	n	x	x
O=C(Cn1ccc2cc(S(=O)(=O)N3CCCCC3)ccc21)NCc1ccccc1F	u	u	n	n	n	20µM
Cc1oc(-c2ccccc2NC(=O)C2CCCO2)nc1CNC(=O)c1cc(F)c(F)cc1F (stereo not given)	n	x	x	n	x	x
CCCN(CCC)Cc1c(C(=O)N/N=C/C(C)=C\c2ccco2)nnn1-c1nonc1N	10µM	n	n	u	n	n
CN(C)CC(C(=O)c1ccccc1)c1ccccc1 (stereo not given)	14µM	n	n	10µM	u	n
CCOC(=O)c1c(C)n(-c2ccc(C)cc2)c2c(C(C(C)=O)C(=O)O)c(Br)c(O)c(O)c12 (stereo not given)	x	n	n	u	n	n
Cc1ccc2c(c1)CN(CCNC(=O)c1cccc(Cn3cccn3)c1)CC(C)O2 (stereo not given)	n	x	x	n	x	x
CCN1CCN(Cc2ccc(NC(=O)c3ccc(C)c(NC(=O)c4cncc(-c5cccs5)c4)c3)cc2C(F)(F)F)CC1	u	x	u	15.8µM	x	x
COc1ccccc1-c1ccc(C(=O)NCCN2CCOCC2)c(N2CCN(c3ccccc3F)CC2)n1	n	x	x	n	x	x
O=C(COC(=O)c1ccco1)Nc1nc2c(F)c(F)c(F)cc2s1	n	n	n	n	n	n
CCOc1ccc(S(=O)(=O)NCCc2sc3nc(-c4ccc(F)cc4)nn3c2C)cc1	u	x	x	u	n	x
Cc1cccc(/C=N\NC(=O)c2ccc(Cl)cc2)c1O	2.5µM	n	n	u	n	n
Cc1ccccc1NC(=O)C1CCCN(S(=O)(=O)c2cccc3cccnc23)C1 (stereo not given)	n	n	n	n	u	5µM
Cc1ccc(CNCc2c(C(=O)O)n(Cc3ccc(C)cc3)c3cc(C)ccc23)cc1	11µM	x	x	u	n	x
O=C(COC(=O)c1cc([N+](=O)[O-])ccc1NCCO)Nc1cccc(S(=O)(=O)N2CCCC2)c1	n	n	n	n	u	31.6µM
COc1cc(OC)c2c(-c3cccc(-c4ccc(CO)cc4)c3)cc(=O)oc2c1	u	n	n	10µM	x	n
C#CCN(C[C@H]1[C@H](OC(=O)Nc2cccs2)[C@H](OC(=O)Nc2cccs2)C[C@H]2C(=O)N(c3ccccc3)C(=O)[C@@H]12)S(=O)(=O)c1ccc(C)cc1	n	x	n	n	x	x
SMILES	VACV mCherry inh	SARS PLP yeast	AMA1-RON2 inh	VACV Venus inh	AmpC inh detg	AmpC inh no detg
COc1ccc(-c2nc3c4c(ncn3n2)-c2ccccc2CC42CCCC2)cc1	n	n	n	n	n	n
CC(NC(=O)c1ccco1)c1nnc2n1CCN(Cc1ccc(Cl)cc1)CC2 (stereo not given)	n	x	x	n	x	x
CCCc1ncc(CN2CCC(C(=O)Nc3cccc(-c4cscn4)c3)CC2)cn1	x	n	n	x	u	n
COc1cc2nc(CCc3nc4cc(OC)c(OC)cc4[nH]3)[nH]c2cc1OC	n	x	x	n	x	x
Cc1nn(-c2ccccc2)c2c1N(CCCC(=O)NCc1ccc(OC(C)C)cc1)C(=O)CS2	n	x	x	n	n	x
CCN(C(=O)c1cc2c(=O)oc3ccccc3c2s1)c1ccccc1F	n	x	x	n	n	x
CCCCNC(=S)N/N=C/c1ccccc1F	n	13µM	n	n	n	n
COc1ccc2[nH]c3c(=O)n(CCCN4CCOCC4)cnc3c2c1	x	n	n	x	n	n
C/C(=N\NC(=O)c1nnn(-c2nonc2N)c1-c1ccccc1)c1ccccc1O	2µM	n	n	u	u	n
C[C@@H]1CC[C@]2(C(=O)O[C@@H]3O[C@H](CO)[C@@H](O)[C@H](O)[C@H]3O)CC[C@]3(C)C(=CCC4[C@@]5(C)CC[C@H](O[C@@H]6OC[C@H](O)[C@H](O[C@@H]7O[C@H](CO)[C@@H](O)[C@H](O)[C@H]7O)[C@H]6O)C(C)(C)C5CC[C@]43C)C2[C@]1(C)O (stereo not given in full)	n	n	n	n	x	n
CC(C)C(=O)NC(c1ccc(Cl)cc1Cl)c1ccc2cccnc2c1O (stereo not given)	x	u	n	x	n	n
O=P(N1CCCCCC1)(N1CCCCCC1)N1CC1	n	x	n	n	x	x
CN(C)c1cccc2c1C(=O)c1ccccc1C2=O	n	n	11µM	n	n	n
COc1ccc(Nc2nc(-c3sc(NC(C)=O)nc3C)cs2)cc1	x	3.16µM	x	x	u	n
COc1ccc(/C=C(/CC(=O)NCc2ccc(Cl)cc2)c2nc3ccccc3s2)cc1	u	n	n	n	n	18µM
O=C(CSc1cn(Cc2ccccc2)c2ccccc12)N1CCOCC1	n	n	n	n	u	44.7µM
C/C(CC(C)(C)C1CCCCC1)=N\NC(N)=S	11.2µM	n	n	17.8µM	u	n
COc1ccc(NC(=O)CN(C)C(=O)COc2ccccc2Cc2ccccc2)cc1	x	n	n	x	n	n
CC(=O)NCc1ccc(C(=O)CCl)cc1	n	n	n	n	u	n
CN(CC(=O)Nc1cccc(F)c1)C(=O)c1cc(-c2ccco2)nc2ccccc12	n	n	u	n	n	18µM
COc1cccc(/C=N/Nc2nnc(C)n2N)c1O	7.1µM	n	n	u	n	n
COc1cccc2c1Oc1cc([N+](=O)[O-])cc(N(C)C(C)=O)c1C=C2	7.1µM	n	n	n	n	n
